PubChem BioAssay (NCATS)
Several values for one entry are separate records, joined by “and”; a condition that tells them apart may be missing. Identical values can stand only once. Inconclusive results are not listed. Entries that show only a call come without a potency. Activity calls are given as the source filed them. Unless noted, the call rests on the fitted dose curve; in most records, active means well fitted curve in the direction sought with a large enough effect; inconclusive means small, poorly fitted or top-dose-only effect, or another doubt; inactive means no such curve, though single readings can be large; an effect the other way counts as inactive or inconclusive.

What was measured:
[1] = qHTS to identify inhibitors of the type 1 interferon - major histocompatibility complex class I in skeletal muscle: primary screen against the NCATS Mechanism Interrogation Plate v5.0 (MIPE) Libary (AID 1347411); further: nearly all actives have a fitted effect of over 65% in size; further: potency means the concentration at half of the fitted maximal effect
Procedure, shortened: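 HLA-B HiBit myoblasts, dexamethasone-free medium + 4 ng/ml IFN-b, 24 h compound, 11-pt 1:3 from 46 uM final. Readout: Nano-Glo HiBiT lytic luminescence after 10 min lysis, RT.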

[2] = biological target: Calcium and integrin-binding protein 1 (Homo sapiens) (UniProt Q99828); assay: Primary qHTS for Identification of Calcium Integrin Binding Protein 1 (CIB1) Competitor (AID 1508620);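 further: GST tagged CIB1 binding a fluorescein labelled alphaIIb integrin peptide tracer; top concentration of the series differs between compounds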
Procedure, shortened: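 Fluorescence polarization competition: CIB1-GST (1 uM final) preincubated with compound 15 min at room temperature, then FITC-labeled alphaIIb peptide (100 nM final) added for another 15 min. Polarization read at Ex 480/Em 540.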

[3] = Primary qHTS for small molecule stabilizers of the endoplasmic reticulum resident proteome: Secreted ER Calcium Modulated Protein (SERCaMP) assay (AID 1508630)
Procedure, shortened: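 The SH-SY5Y reporter protocol was run at 3 concentrations up to 38.3 uM (primary) or 11 concentrations (follow-up): 16 h compound, 100 nM thapsigargin for 4 h, then extracellular luciferase luminescence.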

[4] = Primary qHTS for inhibitors of nuclear receptor binding SET domain protein 2 (NSD2) in an isogenic RCH-ACV NSD2 p.E1099K mutant (9B) (AID 1645876); further: nearly all actives have a fitted effect of over 70% in size; further: potency means the concentration at half of the fitted maximal effect
[5] = Primary qHTS for inhibitors of nuclear receptor binding SET domain protein 2 (NSD2) in an RCH-ACV wild type WT cells (2C) (AID 1645877); further: nearly all actives have a fitted effect of over 70% in size; further: potency means the concentration at half of the fitted maximal effect
[6] = biological target: Cytochrome P450 2D6 (Homo sapiens) (UniProt P10635); assay: Cytochrome P450 family 2 subfamily D member 6 (CYP2D6) small molecule antagonists: luciferase biochemical (cell-free) qHTS assay (AID 1645840; active means well fitted curve in the direction sought with a large enough effect in the repeat runs; an effect the other way counts as inactive or inconclusive; further: nearly all actives have a fitted effect of over 55% in size; further: potency means the concentration at half of the fitted maximal effect)
Procedure, shortened: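 P450-Glo CYP2D6 system: proluciferin substrate converted by enzyme to luciferin, read by luminescence proportional to activity. Enzyme-substrate mix with compound 10 min at room temperature, then NADPH regeneration 1 h before detection reagent.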

[7] = biological target: Cytochrome P450 2C9 (Homo sapiens) (UniProt P11712); assay: Cytochrome P450 family 2 subfamily C member 9 (CYP2C9) small molecule antagonists: luciferase biochemical (cell-free) qHTS assay (AID 1645842; active means well fitted curve in the direction sought with a large enough effect in the repeat runs; an effect the other way counts as inactive or inconclusive; further: nearly all actives have a fitted effect of over 55% in size; further: potency means the concentration at half of the fitted maximal effect)
Procedure, shortened: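 P450-Glo CYP2C9 system: proluciferin substrate with enzyme in mix containing 0.4% BSA, 10 min at room temperature, then NADPH regeneration solution added and incubated 1 h at 37C. Detection reagent stopped reaction; luminescence read after 20 min as RLU.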

[8] = biological target: Catechol O-methyltransferase (Homo sapiens) (UniProt P21964); assay: Confirmatory Screen for Target Class Profiling of Small Molecule Inhibitors of Methyltransferases (AID 1745852; calls by dose curve); details: MTase-Glo luminescence, SAH detection, recombinant enzyme; measured here: COMT max response; stronger effect = lower value
[9] = biological target: Guanidinoacetate N-methyltransferase (Homo sapiens) (UniProt Q14353); assay: as above; details: activity change, negative = inhibition: at 57.3 µM (top of the series)

Chain of Calcium and integrin-binding protein 1 (Homo sapiens) (Q99828 whole entry, looked up): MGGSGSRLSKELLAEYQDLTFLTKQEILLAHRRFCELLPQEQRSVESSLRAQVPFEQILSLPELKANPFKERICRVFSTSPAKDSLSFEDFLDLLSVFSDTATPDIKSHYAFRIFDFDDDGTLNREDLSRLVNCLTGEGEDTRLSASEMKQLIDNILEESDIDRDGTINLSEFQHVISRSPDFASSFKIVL
Chain of Cytochrome P450 2D6 (Homo sapiens) (P10635 whole entry, looked up): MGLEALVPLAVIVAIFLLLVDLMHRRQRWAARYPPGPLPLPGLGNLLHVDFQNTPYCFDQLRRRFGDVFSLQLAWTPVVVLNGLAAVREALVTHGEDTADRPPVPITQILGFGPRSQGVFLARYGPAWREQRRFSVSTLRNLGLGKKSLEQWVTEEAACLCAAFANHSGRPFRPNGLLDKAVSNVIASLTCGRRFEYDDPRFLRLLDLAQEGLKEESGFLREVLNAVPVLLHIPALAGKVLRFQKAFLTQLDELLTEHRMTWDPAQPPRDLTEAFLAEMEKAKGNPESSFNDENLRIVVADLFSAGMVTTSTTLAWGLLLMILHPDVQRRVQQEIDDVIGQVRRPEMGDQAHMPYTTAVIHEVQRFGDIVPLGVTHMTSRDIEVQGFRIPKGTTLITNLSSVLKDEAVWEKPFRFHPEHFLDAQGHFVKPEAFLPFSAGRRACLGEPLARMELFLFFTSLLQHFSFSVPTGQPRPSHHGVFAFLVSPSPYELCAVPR
Chain of Cytochrome P450 2C9 (Homo sapiens) (P11712 whole entry, looked up): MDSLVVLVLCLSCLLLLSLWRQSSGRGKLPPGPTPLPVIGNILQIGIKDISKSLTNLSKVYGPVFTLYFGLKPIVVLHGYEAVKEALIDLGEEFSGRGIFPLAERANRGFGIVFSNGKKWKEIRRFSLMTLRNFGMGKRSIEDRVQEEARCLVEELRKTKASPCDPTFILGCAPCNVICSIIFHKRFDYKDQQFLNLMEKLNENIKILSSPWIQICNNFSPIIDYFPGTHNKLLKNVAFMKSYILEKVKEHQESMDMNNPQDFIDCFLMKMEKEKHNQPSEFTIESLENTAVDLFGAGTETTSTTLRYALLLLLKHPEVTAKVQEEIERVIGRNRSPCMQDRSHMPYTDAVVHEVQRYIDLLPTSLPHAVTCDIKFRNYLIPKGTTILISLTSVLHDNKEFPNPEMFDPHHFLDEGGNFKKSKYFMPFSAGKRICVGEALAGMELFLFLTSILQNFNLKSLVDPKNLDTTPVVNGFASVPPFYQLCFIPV
Chain of Catechol O-methyltransferase (Homo sapiens) (P21964 whole entry, looked up): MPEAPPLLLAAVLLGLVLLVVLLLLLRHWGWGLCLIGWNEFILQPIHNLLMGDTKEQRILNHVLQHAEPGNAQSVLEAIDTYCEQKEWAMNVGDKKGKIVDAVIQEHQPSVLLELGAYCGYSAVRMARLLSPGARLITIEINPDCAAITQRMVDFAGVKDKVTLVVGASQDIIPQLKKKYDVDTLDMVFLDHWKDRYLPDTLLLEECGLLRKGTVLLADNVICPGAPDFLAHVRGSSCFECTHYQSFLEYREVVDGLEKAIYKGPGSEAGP

Structure (SMILES): CC(Oc1ccc(O)cc1)(P(=O)(O)O)P(=O)(O)O
- Potency [1]: inactive
- Potency [2]: inactive
- outcome [3]: inactive
- Potency [4]: inactive
- Potency [5]: inactive

Structure (SMILES): CC(C)c1cnn2c(NCc3ccccc3)cc(NCCCCCCN)nc12
- Potency [1]: 26.2 µM (active)
- Potency [2]: inactive
- Potency [4]: 20.9 µM (active)
- Potency [5]: 20.9 µM (active)

Structure (SMILES): COc1ccc2c(c1OC)C(=O)OC2[C@H]1c2c(cc3c(c2OC)OCO3)CCN1C (stereo not given in full)
- Potency [1]: inactive
- outcome [3]: inactive
- Potency [4]: 20.9 µM (active)

Structure (SMILES): CC1=C(C(=O)Nc2cc3cn[nH]c3cc2F)C(c2ccc(Cl)cc2F)N=C(c2ccnc(Cl)c2)N1 (stereo not given)
- Potency [1]: inactive
- Potency [2]: inactive
- Potency [6]: 6.74 µM (active)
- Potency [7]: 3.79 µM (active)
- Potency [4]: 5.78 µM (active) and 9.34 µM (active)
- Potency [5]: 2.58 µM (active) and 4.17 µM (active)

Structure (SMILES): C=CC(=O)N1CCc2ccc(-n3c(=O)ccc4cnc5ccc(-c6cnn(C)c6)cc5c43)cc21
- Potency [1]: 0.806 µM (active)
- Potency [2]: inactive
- Potency [4]: 0.363 µM (active)
- Potency [5]: 0.323 µM (active)

Structure (SMILES): OC[C@@H](O)[C@@H](O)[C@H](O)[C@@H](O)CO
- Potency [1]: inactive
- Potency [2]: inactive
- Potency [4]: inactive
- Potency [5]: inactive

Structure (SMILES): CN(C)c1ccc2cc(C(=O)N[C@@H](CCCN=C(N)CCl)C(=O)NCc3ccccc3)ccc2c1
- Potency [1]: 20.8 µM (active)
- Potency [2]: inactive
- Potency [4]: inactive
- Potency [5]: inactive

Structure (SMILES): CC(=O)NC(CS)C(=O)O (stereo not given)
- Potency [1]: inactive
- Potency [2]: inactive
- outcome [3]: inactive
- Potency [4]: inactive
- Potency [5]: inactive

Structure (SMILES): C[C@@H]1CC[C@@]2(OC1)OC1CC3C4CC=C5CC(O)CCC5(C)C4CCC3(C)C1[C@@H]2C (stereo not given in full)
- Potency [1]: inactive
- Potency [2]: inactive
- outcome [3]: inactive
- Potency [4]: inactive
- Potency [5]: inactive

Structure (SMILES): CCN(C(=O)c1c(O)c2c(Cl)cccc2n(C)c1=O)c1ccccc1
- Potency [1]: inactive
- Potency [2]: inactive
- outcome [3]: inactive
- Potency [5]: inactive

Structure (SMILES): C=C(C)[C@@H]1CC[C@]2(C)CC[C@]3(C)[C@H](CC[C@@H]4[C@@]5(C)CC[C@H](O)C(C)(C)[C@H]5CC[C@]43C)[C@@H]12
- Potency [1]: inactive
- Potency [2]: inactive
- Potency [4]: inactive
- Potency [5]: inactive

Structure (SMILES): Nc1nc(=O)n([C@H]2C[C@H](O)[C@@H](CO)O2)cc1F
- Potency [1]: inactive
- Potency [2]: inactive
- Potency [4]: 0.0118 µM (active)
- Potency [5]: 0.0148 µM (active)

Structure (SMILES): COc1cc(OC)c(NC(=O)Nc2cc(C)on2)cc1Cl
- Potency [1]: inactive
- outcome [3]: inactive

Structure (SMILES): Cc1cnc(Nc2ccc(N3CCN(C)CC3)cc2)nc1Nc1cccc(S(=O)(=O)NC(C)(C)C)c1
- Potency [1]: 11.7 µM (active)
- outcome [3]: inactive
- Potency [7]: inactive
- Potency [4]: 1.66 µM (active)
- Potency [5]: 1.86 µM (active)
- activity [8]: 8.73%
- activity change, negative = inhibition [9]: -1.34%

Structure (SMILES): O=C(O)CCCCCC(=O)NN=C1CCCC1
- Potency [1]: inactive
- Potency [2]: inactive
- outcome [3]: inactive
- Potency [4]: inactive
- Potency [5]: inactive

Structure (SMILES): COc1cc2c(cc1OC)[C@@H]1C(=O)c3ccc4c(c3O[C@@H]1CO2)C=CC(C)(C)O4
- Potency [1]: inactive
- Potency [2]: inactive
- outcome [3]: inactive
- Potency [4]: 16.4 µM (active) and 1.86 µM (active)
- Potency [5]: 18.4 µM (active) and 5.9 µM (active)

Structure (SMILES): CCCCCCCN(CC)CCCC(O)c1ccc(NS(C)(=O)=O)cc1 (stereo not given)
- Potency [1]: inactive
- Potency [2]: inactive
- outcome [3]: inactive
- Potency [4]: inactive
- Potency [5]: inactive

Structure (SMILES): Cn1cc(-c2ccc3ncc(Cc4ccc5ncccc5c4)n3n2)cn1
- Potency [1]: inactive
- Potency [2]: inactive
- Potency [6]: 12 µM (active)
- Potency [7]: 0.756 µM (active)

Structure (SMILES): O=[N+]([O-])c1cn2c(n1)OC[C@@H](OCc1ccc(OC(F)(F)F)cc1)C2
- Potency [1]: inactive
- Potency [2]: inactive
- Potency [4]: inactive

Structure (SMILES): C[C@H](NC(=O)[C@@H](O)c1cc(F)cc(F)c1)C(=O)N[C@@H]1C(=O)N(C)c2ccccc2-c2ccccc21
- Potency [1]: inactive
- Potency [2]: inactive
- Potency [4]: inactive

Structure (SMILES): O=S(=O)(O)CCSSCCS(=O)(=O)O
- Potency [1]: inactive
- Potency [2]: inactive
- Potency [4]: inactive
- Potency [5]: inactive

Structure (SMILES): Cc1ccc2nc(NCCN)c3ncc(C)n3c2c1
- Potency [1]: 4.66 µM (active)
- Potency [2]: inactive
- Potency [4]: 9.2 µM (active) and 4.68 µM (active)

Structure (SMILES): O=C(O)CCCCC(CCSCc1ccccc1)SCc1ccccc1 (stereo not given)
- Potency [1]: inactive
- Potency [2]: inactive
- Potency [4]: inactive
- Potency [5]: inactive

Structure (SMILES): NC1=N[C@H]2[C@H](CS[C@H]2CCCCC(=O)O)N1
- Potency [1]: inactive
- Potency [2]: inactive
- Potency [6]: inactive
- Potency [7]: inactive
- Potency [4]: inactive

Structure (SMILES): CCOC(=O)C=C[C@H](C[C@@H]1CCNC1=O)NC(=O)[C@@H](CC(=O)[C@@H](NC(=O)c1cc(C)on1)C(C)C)Cc1ccc(F)cc1
- Potency [1]: inactive
- Potency [2]: inactive
- Potency [4]: inactive

Structure (SMILES): Oc1ccc(-c2ccc(-c3cc(Nc4cccc(CNC5CC5)c4)n[nH]3)cc2)c(O)c1
- Potency [1]: 5.87 µM (active)
- Potency [2]: inactive
- outcome [3]: inactive
- Potency [4]: 1.48 µM (active)
- Potency [5]: 1.86 µM (active)

Structure (SMILES): FC(F)(F)c1ccc(Nc2nc3ccc(Oc4ccnc(-c5ncc(C(F)(F)F)[nH]5)c4)cc3[nH]2)cc1
- Potency [1]: inactive
- Potency [2]: inactive
- Potency [7]: 23.9 µM (active)
- Potency [4]: 14.8 µM (active)
- Potency [5]: 23.5 µM (active)
